Assay outcomes from PubChem.
Many of the other results were omitted from the sample, so hits are more common in it than they were.
KDM5B inhibitor – blocks human KDM5B histone demethylase activity; KDM5B demethylase, FDH-coupled NADH fluorescence (FDH is formaldehyde dehydrogenase); Potency, µM (series often up to 57.7 µM), most hits filed as inhibitors; 220,000 compounds, 2.6% hits; AID 1347165; active means well fitted inhibition curve with a large enough effect; further: nearly all actives have a fitted effect of over 70% in size
Target sequence (Q9UGL1 whole entry, looked up): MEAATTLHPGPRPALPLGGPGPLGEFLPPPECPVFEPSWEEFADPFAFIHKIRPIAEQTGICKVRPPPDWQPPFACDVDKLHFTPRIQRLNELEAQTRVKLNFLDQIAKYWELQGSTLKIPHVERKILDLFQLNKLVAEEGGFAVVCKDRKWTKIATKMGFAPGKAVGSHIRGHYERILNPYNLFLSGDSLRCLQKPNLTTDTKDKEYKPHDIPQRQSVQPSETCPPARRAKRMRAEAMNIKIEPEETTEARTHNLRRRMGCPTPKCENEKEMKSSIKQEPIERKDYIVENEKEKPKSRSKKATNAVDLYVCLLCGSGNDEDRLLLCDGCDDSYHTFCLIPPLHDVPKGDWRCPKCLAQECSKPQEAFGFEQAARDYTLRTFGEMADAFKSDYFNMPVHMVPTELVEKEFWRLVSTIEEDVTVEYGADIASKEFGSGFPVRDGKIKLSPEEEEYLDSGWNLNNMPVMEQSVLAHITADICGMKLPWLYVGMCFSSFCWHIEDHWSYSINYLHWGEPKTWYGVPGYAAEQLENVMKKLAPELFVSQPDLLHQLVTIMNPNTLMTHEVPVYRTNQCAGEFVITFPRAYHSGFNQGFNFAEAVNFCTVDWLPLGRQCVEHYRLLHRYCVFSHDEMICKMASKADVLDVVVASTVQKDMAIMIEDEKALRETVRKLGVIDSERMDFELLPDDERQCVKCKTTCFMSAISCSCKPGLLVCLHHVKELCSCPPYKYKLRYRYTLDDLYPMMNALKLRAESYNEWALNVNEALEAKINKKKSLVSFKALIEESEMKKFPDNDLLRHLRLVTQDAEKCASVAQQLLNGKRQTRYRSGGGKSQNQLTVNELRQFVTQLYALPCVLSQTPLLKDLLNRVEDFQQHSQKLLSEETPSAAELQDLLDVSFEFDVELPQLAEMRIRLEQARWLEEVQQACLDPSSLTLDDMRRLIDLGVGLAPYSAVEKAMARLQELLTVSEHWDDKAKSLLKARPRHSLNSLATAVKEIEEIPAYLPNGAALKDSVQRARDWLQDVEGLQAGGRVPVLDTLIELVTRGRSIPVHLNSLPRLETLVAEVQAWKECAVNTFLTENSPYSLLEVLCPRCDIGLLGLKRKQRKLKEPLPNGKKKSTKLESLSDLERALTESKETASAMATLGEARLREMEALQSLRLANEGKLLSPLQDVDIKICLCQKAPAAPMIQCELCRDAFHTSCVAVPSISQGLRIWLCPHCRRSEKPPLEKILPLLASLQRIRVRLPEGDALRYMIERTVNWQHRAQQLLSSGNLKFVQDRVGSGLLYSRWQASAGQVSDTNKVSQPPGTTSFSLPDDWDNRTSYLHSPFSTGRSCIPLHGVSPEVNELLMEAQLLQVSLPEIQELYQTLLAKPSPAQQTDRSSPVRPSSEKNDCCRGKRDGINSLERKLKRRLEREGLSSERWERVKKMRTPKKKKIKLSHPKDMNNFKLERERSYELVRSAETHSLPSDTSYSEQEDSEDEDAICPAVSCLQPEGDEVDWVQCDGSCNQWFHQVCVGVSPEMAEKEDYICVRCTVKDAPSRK
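KDM5BΔAP (200 nM final) in 50 mM HEPES pH 7.5, 0.01% Tween-20 was preincubated 10 min at RT with compound over a concentration range. Substrate mix (H3K4me3 12.5 µM, α-KG 25 µM, Fe²⁺, ascorbate, NAD⁺, FDH) was added, and NADH fluorescence change over 30 min gave dose-response curves.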
Of the large screens only hits and unclear results are named; the others gave an inactive call.

COc1cccc(CC(=O)NCc2cc(N3CCOCC3)ncn2)c1	none
CC(C)(C)C1CCC2(CC1)NC(=O)N(CC(=O)NCc1ccccc1)C2=O (stereo not given)	none
Cc1noc(C)c1S(=O)(=O)N1CCc2n[nH]c(=O)n2CC1	none
CC(C)=CCC/C(C)=C/C=N/NC(=S)Nc1ccc(C)cc1	none
COc1cccc(CCC2CCCN(C(=O)c3ccoc3C)C2)c1 (stereo not given)	none
COc1cccc(CN2CC[C@H]3COC(=O)N3c3cc(F)ccc3C2)c1	none
COC(=O)c1ccc(Oc2coc3cc(OCc4ccc(Cl)cc4)ccc3c2=O)cc1	none
CCOc1ccc(NC(=O)c2cc(=O)c3cc(C)ccc3o2)cc1OC	none
Cn1ncc(N2CCCC(C(=O)O)C2)cc1=O (stereo not given)	none
CC(C)CCN1CCOc2cc(C(=O)Nc3nccs3)ccc2C1	none
COc1ccc(Cn2c(C3CCN(C(=O)c4ccccc4)CC3)n[nH]c2=O)cc1	none
COc1ccc2cc(CN3CCCC(C#N)C3)c(-c3cccs3)nc2c1 (stereo not given)	KDM5B inhibitor 31.6µM
CN1CCCC1CCNc1nccc(-c2cnn(-c3ccc(F)cc3)c2)n1 (stereo not given)	KDM5B inhibitor 28µM
O=C(NCCc1ccccn1)c1ccc(C2CCCCC2)cc1	none
COc1cccc(CNC(=O)Cn2c(=O)[nH]c3c(-c4ccccc4F)c[nH]c3c2=O)c1	none
O=C(NCc1ccc(Br)cc1)c1n[nH]c2c1CCCC2	none
CCCCOC(=O)C(C)Oc1ccc2c(=O)c(Oc3ccc(OC)cc3)coc2c1 (stereo not given)	none
O=C(COC(=O)Cc1ccc(F)cc1)NCc1ccc(Cl)cc1	none
Cc1ccc(-c2nnc([C@H]3CCN(C(C)C)C3)o2)cc1	KDM5B inhibitor 32µM
COc1ccc(NC(=O)N2CCCCC2c2nc(C3CC3)n[nH]2)cc1 (stereo not given)	none
O=C(COc1ccc(Br)cc1)Nc1nc(-c2ccc(Br)o2)ns1	none
COC(=O)N1CCC2(C1)N=C(c1ccccn1)C(=O)N2 (stereo not given)	KDM5B inhibitor 35µM
O=C(NCc1ccc(Cl)cc1)c1noc(-c2ccc(F)cc2)n1	none
CC(C)(C)c1ccnc(N[C@H]2CO[C@H]3[C@@H]2OC[C@@H]3NC(=O)c2cccs2)n1	none
CNc1ccc(C(=O)N2CCC(CCn3cccn3)CC2)cn1	KDM5B inhibitor 22.4µM
Cc1c(CC(=O)NCc2cccnc2)c2c(n1CC(C)C)CC(C)(C)CC2=O	none
O=C(Nc1ccc(F)cc1)C1CCCN(S(=O)(=O)c2ccc(N3CCCC3=O)cc2)C1 (stereo not given)	none
COc1ccccc1C(=O)N1CCc2nc(C3CC3)nc(-c3ccc(Cl)cc3)c2C1	none
Cc1ccc(Nc2nc(NCCO)nc3c2cnn3C)cc1C	none
CC(=O)N1CCCC(CNc2nccc(-c3c(C)nn(C)c3C)n2)C1 (stereo not given)	KDM5B inhibitor 28µM
Cc1ccc(C)c(-n2ccnc2SC2CCCCC2=O)c1 (stereo not given)	none
CC(=O)Nc1ccccc1-c1nccc2c(=O)cc(N(C)C3CCOCC3)oc12	KDM5B inhibitor 35.5µM
Cn1ccc2c(C(=O)NCc3cccnc3)nc(-c3ccc(CO)cc3)cc21	none
CCOC(=O)CCNC(=O)N1CCCN(S(C)(=O)=O)C(c2ccccc2)CC(=O)NCC1 (stereo not given)	none
Cn1cc(CN2CC3(COCC(=O)N(Cc4cccc(OC(F)(F)F)c4)C3)C2)cn1	none
COc1ccccc1-c1nc2cnccn2c1NCCC(=O)Nc1ccc2c(c1)OCO2	KDM5B inhibitor 28.2µM
COc1ccccc1-c1cc(C(=O)N2CCCC2)c2cnn(C)c2n1	none
CC1=C(C(=O)Nc2ccccc2C)C(c2ccc(C(=O)O)cc2)n2ncnc2N1 (stereo not given)	none
O=C(c1ccc(F)cc1)N1CCC2(CC1)CC(N(Cc1ccc(F)cc1)C1CC1)CCO2 (stereo not given)	none
Cc1cc(CNC(=O)C2CCCCC2)c2ccccc2n1	none
CC/C=C(/C)C(=O)NCC(c1cccs1)N(C)C (stereo not given)	none
CCN(CC)C(=O)c1c(-c2ccc(F)cc2)noc1[C@H](C)O	none
COc1ccc(C(C)=O)cc1COC(=O)Cc1ccc(Br)cc1	none
O=C1NCc2ccccc2CC12CCCN2Cc1c(F)cccc1Cl (stereo not given)	none
C[S+](=O)([O-])N1CC2(CCN(C(=O)CCC(=O)O)C2)Cc2ccccc21 (stereo not given)	KDM5B inhibitor 39.8µM
O=C(NCC(=O)N1CCN(CC(=O)N2CCCC2)CC1)c1ccc(N2CCCC2=O)cc1	none
COc1cccc(CN2CC[C@@H](CO)N(C)c3nc(C)ccc3C2)c1	KDM5B inhibitor 35µM
COc1cc(-c2ccnc3nc(-c4ccco4)nn23)cc(OC)c1OC	KDM5B inhibitor 25µM
O=C(NCc1ccc(Cl)cc1)C1CCCN(c2cnn(Cc3ccccc3)c(=O)c2)C1 (stereo not given)	none
CCCN(Cc1ccccc1)C(=O)COc1ccc2ccc(=O)oc2c1	none
N#CC(Cc1cccnc1)C(=O)Nc1cc(Cl)ccc1Cl (stereo not given)	none
O=C1CSc2ccc(C(=O)NOCc3ccccc3)cc2N1	none
CN1CC(=O)N(c2ccc(Cl)cc2)Cc2c1ncnc2N1CCOCC1	none
COc1cc2cc(C(=O)N[C@H](C(=O)Nc3nccs3)C(C)C)n(C)c2c(OC)c1OC	none
Cc1ccc(/C=C/C(=O)O)cc1Cl	none
COc1ccc(NC(=O)O[C@@H]2CO[C@H]3[C@@H]2OC[C@@H]3Nc2nccc(-c3cccs3)n2)cc1	none
CCN(CC)C(=O)[C@@H]1C[C@@H](NC(=O)c2cc3c(s2)CCCC3)CN1C	none
Cc1ccc(CNC(=O)c2ccc3c(c2)CN(Cc2ccc(O)c(F)c2)CCO3)cc1	none
CCNC(=O)N(C1CC1)C1CCOC2(CCN(C(=O)c3ocnc3C)CC2)C1 (stereo not given)	none
O=C(NCCCn1ccnc1)c1cnc2c(c1)N(C(=O)CCc1ccccc1)CCC2	none
CCC(=O)N1CCCN(C)c2ccccc21	none
COc1cccc(CN2CCc3c(cc(C(=O)Nc4ccccc4)n3C)C2)c1	none
O=C(c1ccc(-c2ncc3cnc(-c4ccccc4)cn23)cc1)N1CCc2cccnc21	KDM5B inhibitor 32µM
O=C(NCc1ccc2c(c1)OCO2)C1COC2(CCCCC2)N1C(=O)c1cccc(F)c1 (stereo not given)	none
CC1=C[C@@H](CNC(=O)c2ccccc2)[C@H](C(C)C)C[C@H]1CC(=O)N1CCN(C)CC1	none
CCc1ccc(C(=O)NC2CCN(c3cc(-c4cccs4)[nH]n3)CC2)cc1	none
CCOC(=O)C1CCN(C(=O)COC(=O)c2cn(-c3ccccc3)nc2-c2ccccc2)CC1	none
O=C(N[C@H]1CCN2C(=O)c3cc(-c4cccc(C(F)(F)F)c4)ccc3NC(=O)[C@H]12)c1cnccn1	none
Cc1nnc(NC(=O)C[C@H]2NC(=O)c3ccccc3NC2=O)s1	none
O=C(NCc1nnc2n1CCC2)Nc1ccccc1	none
O=C1NC2(CCN(C(=O)c3ccccc3)C2)N=C1c1ccccn1 (stereo not given)	none
COc1ncc(-c2cc3c(nc2OC)nc(CCc2ccccc2)n3C)cn1	none
Cc1noc(-c2ccn3c(CNC(=O)c4ccc(C)c(F)c4)nnc3c2)n1	KDM5B inhibitor 3.55µM
O=C(Nc1ccc(O)c(-c2nc3ccccc3o2)c1)c1ccccc1F	none
CCOC(=O)c1cc(OC(=O)c2cc(OC)cc(OC)c2)n(-c2ccccc2)n1	none
Cc1c(CNC(=O)c2ccc3nc(-c4ccc(F)cc4)cn3c2)cnn1C	KDM5B inhibitor 28.2µM
O=C(CC1CCCCC1)Nc1ccc2c(c1)-c1ccccc1C2	none
CCCc1noc(-c2cccn3c(CNC(=O)c4ccccc4OCC)nnc23)n1	none
CC(C)Cn1c(SCC(=O)Nc2ccc(C(=O)O)cc2)nnc1-c1ccc(Cl)cc1	none
CCN(Cc1cc2cc(C)ccc2[nH]c1=O)C(=O)c1ccc(C)cc1	none
O=C(Nc1nc2ccccc2s1)c1ccc2c(c1)OCCN(CCC(F)(F)F)C2	KDM5B inhibitor 32µM
Cn1ccc(C(=O)Nc2ccc3c(c2)OCCO3)n1	none
Cc1ccc(S(=O)(=O)N2CCN(C(C(=O)O)c3c[nH]c4cc(Cl)ccc34)CC2)cc1 (stereo not given)	none
Cc1ccc(C(=O)N2CCCC3(C2)NC(=O)N(Cc2cccc(Cl)c2)C3=O)cc1F (stereo not given)	none
O=C(C[C@@H]1CCNC[C@@H]1Cc1cc(-c2ccc(F)cc2)on1)NCc1ccc(F)cc1	none
Cc1ccc(/C=N/Nc2ccc(S(N)(=O)=O)cc2[N+](=O)[O-])s1	none
